{
  "source": "PubChem BioAssay (NCATS)",
  "key": {"[1]": {"molecular_target": "Cytochrome P450 2C9 (Homo sapiens) (UniProt P11712)", "sequence (P11712 whole entry, looked up)": "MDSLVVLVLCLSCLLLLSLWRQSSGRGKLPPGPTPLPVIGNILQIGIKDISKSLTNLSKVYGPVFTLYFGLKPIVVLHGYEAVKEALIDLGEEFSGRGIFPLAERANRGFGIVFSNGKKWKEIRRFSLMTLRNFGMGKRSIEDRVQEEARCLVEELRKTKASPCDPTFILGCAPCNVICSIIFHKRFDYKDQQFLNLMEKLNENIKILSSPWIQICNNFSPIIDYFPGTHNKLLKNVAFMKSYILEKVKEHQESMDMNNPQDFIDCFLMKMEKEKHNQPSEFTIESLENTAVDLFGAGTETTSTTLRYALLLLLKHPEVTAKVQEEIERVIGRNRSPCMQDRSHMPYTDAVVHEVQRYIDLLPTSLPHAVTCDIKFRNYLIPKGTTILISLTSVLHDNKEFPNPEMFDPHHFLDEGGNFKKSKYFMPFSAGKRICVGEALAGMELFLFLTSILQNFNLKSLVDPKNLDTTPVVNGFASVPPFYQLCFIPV", "test": "Cytochrome P450 family 2 subfamily C member 9 (CYP2C9) small molecule antagonists: luciferase biochemical (cell-free) qHTS assay (AID 1645842; active = well fitted curve in the direction sought with a large enough effect in the repeat runs; an effect the other way counts as inactive or inconclusive; note: nearly all actives have a fitted effect of over 55% in size; note: potency is the fitted concentration of half-maximal effect)", "procedure,_shortened": "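P450-Glo CYP2C9 system: proluciferin substrate with enzyme in mix containing 0.4% BSA, 10 min at room temperature, then NADPH regeneration solution added and incubated 1 h at 37C. Detection reagent stopped reaction; luminescence read after 20 min as RLU.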"}, "[2]": {"molecular_target": "Catechol O-methyltransferase (Homo sapiens) (UniProt P21964)", "sequence (P21964 whole entry, looked up)": "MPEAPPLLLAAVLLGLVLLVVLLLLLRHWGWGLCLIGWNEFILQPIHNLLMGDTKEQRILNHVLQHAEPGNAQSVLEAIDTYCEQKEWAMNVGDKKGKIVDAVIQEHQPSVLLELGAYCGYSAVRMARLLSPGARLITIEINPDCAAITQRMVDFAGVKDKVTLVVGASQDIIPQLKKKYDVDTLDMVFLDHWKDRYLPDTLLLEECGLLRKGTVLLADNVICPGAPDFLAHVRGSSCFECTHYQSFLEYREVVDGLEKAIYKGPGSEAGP", "test": "Confirmatory Screen for Target Class Profiling of Small Molecule Inhibitors of Methyltransferases (AID 1745852; calls by dose curve)", "details": "MTase-Glo luminescence, SAH detection, recombinant enzyme; measured here: COMT max response; stronger effect = lower value"}, "[3]": {"molecular_target": "Guanidinoacetate N-methyltransferase (Homo sapiens) (UniProt Q14353)", "test": "Confirmatory Screen for Target Class Profiling of Small Molecule Inhibitors of Methyltransferases (AID 1745852)", "details": "MTase-Glo luminescence, SAH detection, recombinant enzyme; activity change, negative = inhibition: at 57.3 µM (top of the series) unless noted"}, "[4]": {"molecular_target": "Nicotinamide N-methyltransferase (Homo sapiens) (UniProt P40261)", "sequence (P40261 whole entry, looked up)": "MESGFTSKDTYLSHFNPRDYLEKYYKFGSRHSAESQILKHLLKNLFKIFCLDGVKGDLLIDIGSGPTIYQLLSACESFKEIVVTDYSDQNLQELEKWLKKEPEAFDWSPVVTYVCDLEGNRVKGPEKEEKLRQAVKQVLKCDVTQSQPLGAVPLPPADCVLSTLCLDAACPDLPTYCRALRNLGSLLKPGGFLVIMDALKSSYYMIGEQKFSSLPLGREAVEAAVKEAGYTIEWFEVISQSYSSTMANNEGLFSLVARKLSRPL", "test": "Confirmatory Screen for Target Class Profiling of Small Molecule Inhibitors of Methyltransferases (AID 1745852)", "details": "MTase-Glo luminescence, SAH detection, recombinant enzyme; measured here: NNMT max response; stronger effect = lower value"}, "[5]": {"molecular_target": "Phenylethanolamine N-methyltransferase (Homo sapiens) (UniProt P11086)", "sequence (P11086 whole entry, looked up)": "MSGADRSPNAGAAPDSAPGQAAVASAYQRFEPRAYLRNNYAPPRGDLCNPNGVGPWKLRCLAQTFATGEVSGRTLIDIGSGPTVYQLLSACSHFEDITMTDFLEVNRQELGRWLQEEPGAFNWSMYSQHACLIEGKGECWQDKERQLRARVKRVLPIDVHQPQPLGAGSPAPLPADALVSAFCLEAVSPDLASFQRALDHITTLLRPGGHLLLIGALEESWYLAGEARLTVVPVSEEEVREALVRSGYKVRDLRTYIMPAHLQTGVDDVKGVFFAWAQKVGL", "test": "Confirmatory Screen for Target Class Profiling of Small Molecule Inhibitors of Methyltransferases (AID 1745852)", "details": "MTase-Glo luminescence, SAH detection, recombinant enzyme; measured here: PNMT max response; stronger effect = lower value"}, "[6]": {"test": "Primary qHTS for inhibitors of nuclear receptor binding SET domain protein 2 (NSD2) in an isogenic RCH-ACV NSD2 p.E1099K mutant (9B) (AID 1645876); note: nearly all actives have a fitted effect of over 70% in size; note: potency is the fitted concentration of half-maximal effect"}, "[7]": {"test": "Primary qHTS for inhibitors of nuclear receptor binding SET domain protein 2 (NSD2) in an RCH-ACV wild type WT cells (2C) (AID 1645877); note: nearly all actives have a fitted effect of over 70% in size; note: potency is the fitted concentration of half-maximal effect"}, "[8]": {"test": "Cytotoxicity counterscreen for inhibitors of SARS-CoV-2 cell entry (AID 1645845; calls by dose curve; note: nearly all actives have a fitted effect of over 50% in size)", "details": "outcome: at 57.1 µM (top of the series) unless noted", "procedure,_shortened": "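Counterscreen run in the same HEK293-ACE2 line as the pseudotyped-particle entry assay, without particles. Viability after 48 h at 37 C was read as ATP luminescence, scaled between cell-containing and cell-free wells.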"}},
  "note": "Results filed as inconclusive are left out. A call without a number means that no potency is given here. Activity calls are given as the source filed them. Unless noted, calls come from the whole dose curve; as a rule, active = well fitted curve in the direction sought with a large enough effect; inconclusive = small, poorly fitted or top-dose-only effect, or another doubt; inactive = no such curve, though single readings can be large; an effect the other way counts as inactive or inconclusive.",
  "data": [
    {"smiles": "COCC(C)N(C(=O)CCl)c1c(C)csc1C", "note": "(centres undefined)", "values": [
      {"measurement": "Potency", "setting": "[1]", "result": "13.5 µM (active)"}
    ]},
    {"smiles": "CCCCCOc1cc2c(cc1-c1cc(/C=C/C(=O)O)ccc1O)C(C)(C)CCC2(C)C", "values": [
      {"measurement": "Potency", "setting": "[1]", "result": "12 µM (active)"},
      {"measurement": "activity", "setting": "[2]", "result": -5.76, "unit": "%"},
      {"measurement": "activity change, negative = inhibition", "setting": "[3]", "result": -6.96, "unit": "%"},
      {"measurement": "activity", "setting": "[4]", "result": -28.2, "unit": "%"},
      {"measurement": "activity", "setting": "[5]", "result": 0.0952, "unit": "%"}
    ]},
    {"smiles": "CCCC(C)C1(CC)C(=O)NC(=O)NC1=O", "note": "(centres undefined)", "values": [
      {"measurement": "Potency", "setting": "[1]", "result": "inactive"}
    ]},
    {"smiles": "CCc1c(C(=O)C(N)=O)c2c(OCC(=O)OC)cccc2n1Cc1ccccc1", "values": [
      {"measurement": "Potency", "setting": "[1]", "result": "13.5 µM (active)"},
      {"measurement": "Potency", "setting": "[6]", "result": "inactive"},
      {"measurement": "Potency", "setting": "[7]", "result": "inactive"}
    ]},
    {"smiles": "CCc1[nH]c2ccc(OC)cc2c1CCN(C)C", "values": [
      {"measurement": "Potency", "setting": "[1]", "result": "inactive"},
      {"measurement": "Potency", "setting": "[6]", "result": "inactive"},
      {"measurement": "Potency", "setting": "[7]", "result": "inactive"}
    ]},
    {"smiles": "CC(N)Cc1c[nH]c2ccccc12", "note": "(centres undefined)", "values": [
      {"measurement": "Potency", "setting": "[1]", "result": "inactive"},
      {"measurement": "Potency", "setting": "[6]", "result": "inactive"},
      {"measurement": "Potency", "setting": "[7]", "result": "inactive"}
    ]},
    {"smiles": "NCC(O)c1cccc(O)c1", "note": "(centres undefined)", "values": [
      {"measurement": "Potency", "setting": "[1]", "result": "inactive"},
      {"measurement": "outcome", "setting": "[8]", "result": "inactive"}
    ]},
    {"smiles": "CCCCNCC(O)c1ccc(O)cc1", "note": "(centres undefined)", "values": [
      {"measurement": "Potency", "setting": "[1]", "result": "inactive"},
      {"measurement": "outcome", "setting": "[8]", "result": "inactive"}
    ]},
    {"smiles": "Cc1cccc(NC(=O)N[C@@H]2N=C(c3ccccc3)c3ccccc3N(C)C2=O)c1", "values": [
      {"measurement": "Potency", "setting": "[1]", "result": "12 µM (active)"}
    ]},
    {"smiles": "COc1cc(C)[nH]c(=O)c1CNC(=O)c1c(C)n([C@H](C)C2CCOCC2)c2ccccc12", "values": [
      {"measurement": "Potency", "setting": "[1]", "result": "13.5 µM (active)"},
      {"measurement": "outcome", "setting": "[8]", "result": "inactive"},
      {"measurement": "Potency", "setting": "[6]", "result": "inactive"},
      {"measurement": "Potency", "setting": "[7]", "result": "inactive"}
    ]},
    {"smiles": "CC(C)[C@@H](CN1CC[C@@](C)(c2cccc(O)c2)[C@@H](C)C1)NC(=O)[C@H]1Cc2ccc(O)cc2CN1", "values": [
      {"measurement": "Potency", "setting": "[1]", "result": "inactive"},
      {"measurement": "Potency", "setting": "[6]", "result": "18.3 µM (active)"},
      {"measurement": "Potency", "setting": "[7]", "result": "14.5 µM (active)"}
    ]},
    {"smiles": "COC(=O)N1CCN(C(=O)Cc2ccc(Cl)c(Cl)c2)[C@@H](CN2CCCC2)C1", "values": [
      {"measurement": "Potency", "setting": "[1]", "result": "inactive"},
      {"measurement": "Potency", "setting": "[6]", "result": "inactive"},
      {"measurement": "Potency", "setting": "[7]", "result": "inactive"}
    ]},
    {"smiles": "O=[N+]([O-])C(Br)(CO)CO", "values": [
      {"measurement": "Potency", "setting": "[1]", "result": "6.74 µM (active)"},
      {"measurement": "outcome", "setting": "[8]", "result": "inactive"}
    ]},
    {"smiles": "Clc1ccc(OCC2=NCCN2)cc1Cl", "values": [
      {"measurement": "Potency", "setting": "[1]", "result": "inactive"},
      {"measurement": "Potency", "setting": "[6]", "result": "inactive"},
      {"measurement": "Potency", "setting": "[7]", "result": "inactive"}
    ]},
    {"smiles": "Cn1ncnc1COc1nn2c(-c3c(F)cccc3F)nnc2cc1C1CCC1", "values": [
      {"measurement": "Potency", "setting": "[1]", "result": "6.74 µM (active)"},
      {"measurement": "Potency", "setting": "[6]", "result": "inactive"},
      {"measurement": "Potency", "setting": "[7]", "result": "inactive"}
    ]}
  ]
}
